The whole screen tested about 310,000 compounds, of which about 14,000 (4.5%) showed an effect of 50% or more. Effects have a minus sign here. What follows is part of a selection rich in strong results, with near analogues and random picks from the rest.
Target: human ether-à-go-go-related gene (hERG) potassium channel (human, UniProt Q12809)
Assay: primary screen, population patch clamp on CHO cells stably expressing hERG; higher = less effect of the substance
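Also: peak tail current of the secondary pulse compared with the same well before compound.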

Sequence of human ether-à-go-go-related gene (hERG) potassium channel (Q12809 whole entry, looked up): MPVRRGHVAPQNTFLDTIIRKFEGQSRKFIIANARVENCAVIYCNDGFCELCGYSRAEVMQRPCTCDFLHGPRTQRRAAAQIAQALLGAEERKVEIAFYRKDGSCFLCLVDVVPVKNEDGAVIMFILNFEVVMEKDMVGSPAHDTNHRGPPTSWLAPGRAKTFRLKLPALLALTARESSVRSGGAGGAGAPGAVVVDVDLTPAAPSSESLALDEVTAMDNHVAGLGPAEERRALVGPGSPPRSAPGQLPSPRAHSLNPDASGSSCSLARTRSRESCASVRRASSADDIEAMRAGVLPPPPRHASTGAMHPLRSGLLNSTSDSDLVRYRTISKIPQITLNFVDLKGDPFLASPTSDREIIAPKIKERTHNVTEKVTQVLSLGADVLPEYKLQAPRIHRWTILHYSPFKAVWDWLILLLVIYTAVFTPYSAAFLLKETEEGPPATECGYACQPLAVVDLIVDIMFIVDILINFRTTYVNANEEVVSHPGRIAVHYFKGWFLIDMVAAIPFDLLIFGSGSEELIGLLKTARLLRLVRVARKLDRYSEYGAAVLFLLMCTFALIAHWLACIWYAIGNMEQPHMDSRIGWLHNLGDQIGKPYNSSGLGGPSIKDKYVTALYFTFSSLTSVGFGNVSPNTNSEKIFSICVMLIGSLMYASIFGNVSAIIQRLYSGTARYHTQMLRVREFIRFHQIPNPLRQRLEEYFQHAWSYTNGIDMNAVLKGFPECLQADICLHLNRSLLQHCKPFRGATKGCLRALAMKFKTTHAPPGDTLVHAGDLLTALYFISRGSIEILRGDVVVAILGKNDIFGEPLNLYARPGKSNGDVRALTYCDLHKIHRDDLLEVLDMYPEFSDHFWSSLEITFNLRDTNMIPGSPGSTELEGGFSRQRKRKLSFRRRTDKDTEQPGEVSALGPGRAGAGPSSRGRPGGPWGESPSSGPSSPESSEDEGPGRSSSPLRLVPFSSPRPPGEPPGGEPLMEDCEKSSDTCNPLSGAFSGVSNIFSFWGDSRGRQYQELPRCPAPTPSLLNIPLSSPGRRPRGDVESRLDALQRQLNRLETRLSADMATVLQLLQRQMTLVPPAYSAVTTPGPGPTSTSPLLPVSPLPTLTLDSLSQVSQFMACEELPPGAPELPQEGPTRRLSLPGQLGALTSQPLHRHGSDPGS

SMILES | hERG current change (%, negative = inhibition) at 10uM [%]
CC(C)(C)c1ccc(C(=O)N2CCNC(=O)C2CC(=O)Nc2ccc(F)cc2)cc1 (stereo not drawn) | 13.9
NS(=O)(=O)c1ccc(CCNC(=O)Nc2ccc(Cl)c(Cl)c2)cc1 | 15.3
COc1cc(Cl)c(CN2CCCC(CO)(Cc3ccccc3F)C2)cc1OC (stereo not drawn) | -20.1
C=CCNC(=O)C(C)Sc1ccc(Cl)cc1 (stereo not drawn) | 0.00948
CSc1ccccc1OCc1cc(C(=O)N2CCCC(C)C2)no1 (stereo not drawn) | -0.622
Cc1cccc(OCC(=O)N2CCC3(CC2)CC(=O)c2ccccc2O3)c1 | -54.7
CC1=CC(c2ccccc2)n2nc(N3C(=O)C4CC=CCC4C3=O)nc2N1 (stereo not drawn) | -7.93
O=C(O)C1=C[C@@H](c2ccc(Br)cc2)C[C@@H](OCc2ccc(CO)cc2)O1 | 18.2
Cc1ccc(S(=O)(=O)Nc2cccc(C(=O)NCC(C)(C)N3CCOCC3)c2)cc1F | -50.3
CCc1ccc(C(O)(CNCc2ccccc2)c2ccccc2)cc1 (stereo not drawn) | -41.6
Cc1ccc(NC(=O)C2(c3ccccc3)CCOCC2)cc1 | 9.1
CCCCN(CCCC)Cc1cc2ccccc2c2c1COC2 | -54.6
CCn1cc(CN2CCN(CCC(C)C)C(CCO)C2)c2ccccc21 (stereo not drawn) | -31.9
CC1=NN(C(=O)c2ccc(Cn3ccc([N+](=O)[O-])n3)cc2)C(O)(C(F)(F)F)C1 (stereo not drawn) | -8.73
CCOC(=O)C1CCN(CCC(=O)Nc2cccc(Cl)c2C)CC1 | -5.48
C=CCNC(=O)c1cc(-c2ccncc2)nc2c(C)cc(C)cc12 | -43.5
COc1cccc(-n2c(SCC(=O)NC(C)(C)C)nnc2-c2ccoc2C)c1 | -64.5
COc1ccc(-c2cc3c(=O)n(CC(=O)Nc4cccc(Cl)c4)nc(C)n3n2)cc1 | 14.8
O=C(CCN1C(=O)c2ccccc2S1(=O)=O)N1CCN(c2ccc(F)cc2)CC1 | -61.9
Cc1cnccc1CN(C)C(=O)CC1C(=O)NCCN1CC1CCCCC1 (stereo not drawn) | -4.59
CCOC(=O)c1c(NC(=O)CSc2nnc(-c3ccccc3)n2CC)sc(C(C)=O)c1C | -31

SMILES | hERG current change (%, negative = inhibition) at 10uM [%]
CC(=O)N1c2ccc(S(=O)(=O)N3CCCC3C(=O)NCc3ccccc3Cl)cc2CC1C (stereo not drawn) | -40
CCN(CCCNC(=O)COc1cc(=O)n(CC)c2ccccc12)c1ccccc1 | -52.5
Cc1nc2c(-c3ccccc3)c(C)nn2c(C)c1CCC(=O)NCc1ccco1 | -29.9
Cc1ccc(S(=O)(=O)Nc2ccc(-n3cnnn3)cc2)cc1 | -1.93
O=C(c1ccc2ccccc2n1)N1CCN(c2ccccc2O)CC1 | -0.197
CCn1c(C(=O)N2CCc3ccccc3C2)cc2sccc21 | -3.24
C=CCn1c(O)c(C(C)=NCCCN(C)C)c(=O)[nH]c1=O | 5.49
COc1ccc(NC(=O)CSc2nc3c([nH]c4ccccc43)c(=O)n2C)cc1 | 0.41
C(#Cc1ccccc1)C[N+]1(CC#Cc2ccccc2)CCCCC1.[Br-] | -55.8
CCCCOC(=O)Cn1c(=O)n(CC(=O)OCCCC)c2cc(C)ccc21 | -69.4
CCN1C(=O)c2cccc3c(S(=O)(=O)NCC4CCCO4)ccc1c23 (stereo not drawn) | 1.95
COc1ccccc1OCC(=O)NCCSCc1ccc(Cl)cc1 | -45
CCOC(=O)C1CCN(C(=O)Cn2nc(C)n3nc(-c4ccc(CC)cc4)cc3c2=O)CC1 | 5.33
Cc1ccc(CNC(=O)CNC(=S)N(Cc2ccccc2)Cc2cccnc2)cc1 | -19.8
Cc1cc2c(c(N)n1)c(=O)oc1ccccc12 | 13.9
Cc1ccc(C)c(OCCC(=O)NNC(=O)Cn2nc(C)cc2C)c1 | 21.8
O=C(/C=C/c1cccc(Cl)c1)NCCN1CCOCC1 | -14.7
CC(C)Cn1c(SCC(=O)N2CCCCC2)nc2ccccc2c1=O | -24.7
COc1ccc(S(=O)(=O)N2CCN(Cc3ccc(Cl)cc3)CC2)cc1 | -10.8
O=C(CNS(=O)(=O)c1ccc(Br)cc1)N1CCN(Cc2ccccc2)CC1 | -17.2
O=C(Nc1ccc(F)cc1F)N1CCN(c2ncccn2)CC1 | -8.77

SMILES | hERG current change (%, negative = inhibition) at 10uM [%]
COc1ccc(OC)c(CNC(=O)C2CCN(S(=O)(=O)N3CCC(C)CC3)CC2)c1 | -31.8
CCOC(=O)C1CCCN(C2=NC(=O)/C(=C/c3ccc(OC)cc3OC)S2)C1 (stereo not drawn) | -52.6
CN(C(=O)COC(=O)c1ccccc1C(=O)N1CCN(c2ccccc2)CC1)c1ccccc1 | -17
Cc1c(OCC(=O)N2C[C@H]3C[C@@H](C2)c2cccc(=O)n2C3)ccc2c3c(c(=O)oc12)CCCC3 | -13.5
O=C(c1cccc(C(F)(F)F)c1)N1CCN(CCc2ccccc2)CC1 | -47.8
Cc1ccc(NC(=O)CSc2nnc(-c3cnccn3)n2Cc2ccco2)cc1 | -21.3
COc1c(C)cc(C(=O)C2CCCN(S(=O)(=O)N(C)C)C2)cc1C (stereo not drawn) | -66.5
COc1cc2c(cc1OC)CN(C(=O)COc1ccc(C)c(C)c1)CC2 | -11.9
C=C(C)CN1CC[C@]23c4c5ccc(O)c4O[C@H]2c2[nH]c4ccccc4c2C[C@@]3(O)C1C5.Cl.O | 4.9
Cc1nn(Cc2c(Cl)cccc2Cl)c(C)c1N | 9.12
O=C(CN1CCN(Cc2ccccc2)CC1)N=Nc1c(O)[nH]c2ccccc12 | -65
CCCS(=O)(=O)N1CCCC(C(=O)NCCN2CCC(Cc3ccccc3)CC2)C1 (stereo not drawn) | -58.2
CCOC(=O)C1CCCN(CCC(=O)Nc2cccc(C)c2)C1.Cl (stereo not drawn) | -24.5
CCOC(=O)c1ccccc1NC(=O)COC(=O)CCC(=O)c1ccccc1 | 16.3
CCCC(c1nnnn1CS(=O)(=O)c1ccc(C)cc1)N1CCN(C2CCCC2)CC1.Cl (stereo not drawn) | -37.5
COc1ccc(N2CCN(C(=O)c3cccc(F)c3)CC2)c([N+](=O)[O-])c1 | -73.2
CCN(CC)CCN(C(=O)c1c(F)cccc1F)c1nc2cc(C)cc(C)c2s1.Cl | -11.1
COc1cccc(NC(=O)CCCCCN2C(=O)[C@@H]3Cc4ccccc4CN3C2=O)c1 | -37.7
Cc1cccc(N=C2C(=O)Nc3c(Cl)cccc32)c1 | 18.5
Cc1cc(C)c2sc(NC(=O)C3=COCCO3)nc2c1 | -11.6
O=C1CC2(CCN(S(=O)(=O)c3ccccc3)CC2)Oc2ccccc21 | -84.6

Source: article PMC4336329 (PLoS ONE, 2015)
